Inconclusive results are not listed. Values without a mark were called inactive. The source made the active and inactive calls. Calls follow the shape of the dose curve; as a rule, active = well fitted cell-killing curve with a large enough effect in the repeat runs; inconclusive = weak or mixed curves; inactive = flat fitted curve, though single readings scatter.
% is scaled to controls: 0 for no effect and ±100 for the full control effect; potency is read from the fitted curve at half-maximal effect.

The nature of the assay: qHTS RealTime-Glo MT Cell Viability Assay in HepG2 cells - 24 hour (AID 1224867). Also: nearly all actives have a fitted effect of over 50% in size. The conditions noted are these: RealTime-Glo luminescence; series mostly up to 76.8 µM; activity change, negative = cytotoxicity: at the top concentration. The text has this:
U.S. Tox21 Program National Center for Advancing Translational Sciences [NCATS] NIH Chemical Genomics Center [NCGC] U.S. Environmental Protection Agency [EPA] National Institutes of Environmental Health Sciences [NIEHS] National Toxicology Program [NTP] U.S. Food and Drug Administration [FDA] Tox21 Assay Overview: Measure of cell viability is critical in the cell-base assay. Analysis of cell viability is necessary for the characterization of cell responses to cytotoxic drugs and environmental stress. A RealTime-Glo MT Cell Viability Assay to monitor cell viability in real time of continues cell culture during 40 hours of compound treatment was used to screen Tox21 10K library compounds in HepG2 cells. The RealTime-Glo MT Cell Viability Assay is a nonlytic, homogeneous, bioluminescent method to measure cell viability in real time using a simple, plate-based method. The assay involves adding NanoLuc luciferase and a cell-permeant prosubstrate to cells in culture. Viable cells reduce the proprietary prosubstrate to generate a substrate for NanoLuc luciferase. This substrate diffuses from cells into the surrounding culture medium, where it is rapidly used by the NanoLuc Enzyme to produce a luminescent signal. The signal correlates with the number of viable cells, making the assay well suited for cytotoxicity studies.
Tox21 Assay Protocol Summary: The mixture of HepG2 cell suspension and reagents were dispensed at 600cells/6 ul/well in 1536-well tissue culture treated black solid bottom plates using a Multidrop dispenser. After the assay plates were incubated at a 37 C/5% CO2 incubator for 5 hours, 23 nL of compounds dissolved in DMSO, positive and negative controls was transferred to the assay plate by a pintool work station. The plates were incubated at 37 C for 40 hours. The luminescence intensity were measured at 0h, 8h, 16h, 24h, 32h and 40h time points using ViewLux plate reader during compound treatment.
On the technique in general: Quantitative high-throughput screening tests each substance at several concentrations.
Consider `CCCCCCCCCCCC(=O)NCCCN(C)C`, for which the Potency was 43.6 µM (active). Still for that read-out and setting: under `[O-][n+]1ccccc1SSc1cccc[n+]1[O-]` stands 0.208 µM (active). For `OCCN(CCO)c1nc(N2CCCCC2)c2nc(N(CCO)CCO)nc(N3CCCCC3)c2n1`, the “activity change, negative = cytotoxicity” value was -17.1% [at 35.3 µM]. Same read-out and setting: under `ON=C1CCCC1` stands -11.4%; under `CCC(C)(C)C1CCCCC1OC(C)=O` (stereo not given), 0.266%. As to `CCCC(C)c1ccccc1O` (stereo not given), the “activity change, negative = cytotoxicity” value is -22.4%. The same measure, in the same setting: as for `Nc1ccc2c3c(cccc13)-c1ccccc1-2`, the figure is -14.2%. On the same count and under the same terms, as for `Clc1ccc(C(Cn2ccnc2)OCc2ccc(Sc3ccccc3)cc2)c(Cl)c1` (stereo not given), the figure is -1.14% [at 35.3 µM]; as for `CCCCN1C(=O)[C@@H]([C@H](O)C2CCCCC2)NC(=O)C12CCN(Cc1ccc(Oc3ccc(C(=O)O)cc3)cc1)CC2`, -7.7%. `CCCCCCCCCCCC[N+](C)(C)CCCCCCCCCCCC`: the Potency is 7.76 µM (active). Consider `CNC(=O)c1ccccc1`, for which the “activity change, negative = cytotoxicity” value was 2.55%. For the molecule `O=c1c(-c2ccccc2)c1-c1ccccc1`, the Potency is 16.9 µM (active). Take `O=CC=C(c1ccccc1)c1ccccc1`: the “activity change, negative = cytotoxicity” value is -15.2%. In the case of `CC(C)(C)c1ccc(C(=O)CCCN2CCC(OC(c3ccccc3)c3ccccc3)CC2)cc1`, the Potency is 21.3 µM (active). As to `N=C1N=C(N)c2cc3ccccc3cc21`, the Potency was 47.6 µM [cytotoxic] (active).

On to `Cn1cc(C(=O)[C@@H]2CCc3nc[nH]c3C2)c2ccccc21`, for which the “activity change, negative = cytotoxicity” value is -17.2% [at 35.3 µM].

Consider `Cc1cc(O)c(C(C)(C)C)cc1Sc1cc(C(C)(C)C)c(O)cc1C`, for which the Potency is 43.6 µM (active). Regarding `Clc1ccc2cc3ccccc3cc2c1`, the “activity change, negative = cytotoxicity” value is -2.96%. On to `NC(=O)C1(N2CCCCC2)CCN(CCCN2c3ccccc3CCc3ccc(Cl)cc32)CC1`, for which the Potency is 23.9 µM (active). Consider `CC(C)(C)NC(=O)[C@@H]1C[C@@H]2CCCC[C@@H]2CN1C[C@@H](O)[C@H](Cc1ccccc1)NC(=O)[C@H](CC(N)=O)NC(=O)c1ccc2ccccc2n1`, for which the Potency is 55.7 µM (active). Consider `C1CCCC1`, for which the “activity change, negative = cytotoxicity” value is -0.358%. `C[C@]12CCC(=O)C=C1CC[C@@H]1[C@@H]2[C@@H](O)C[C@@]2(C)[C@H]1CC[C@]2(O)C(=O)COC(=O)CCC(=O)O`: the “activity change, negative = cytotoxicity” value is 1.86% [at 35.3 µM]. For `CC1=C(/C=C/C(C)=C/C=C/C(C)=C/C=O)C(C)(C)CCC1`, the Potency is 54.6 µM (active).

For `Cc1oc(-c2ccccc2)nc1CCC(=O)c1ccc(CC2SC(=O)NC2=O)cc1` (stereo not given), the “activity change, negative = cytotoxicity” value is -6.5% [at 35.3 µM]. The same measure, in the same setting: under `NNC(=O)c1cccc(C(=O)NN)c1` stands 2.83%; under `CC(=O)OCC(C)OC(C)=O` (stereo not given), 0.374%. Still for that read-out and setting: under `Oc1ccc2cc(SSc3ccc4cc(O)ccc4c3)ccc2c1` stands -21.3%.

Turning to `Cc1cc(O)c2ccccc2c1O`, the Potency was 13.4 µM (active).

For the molecule `CCCCN(CCCC)c1ccc(C(=O)c2ccccc2C(=O)O)c(O)c1`, the “activity change, negative = cytotoxicity” value is -3.79%. Turning to `CCCCCCCCCCCCc1ccc(O)cc1`, the Potency is 49 µM (active). `CC(C)=CCOc1ccc(/C=C/C(=O)c2ccc(OCC=C(C)C)cc2OCC(=O)O)cc1`: the “activity change, negative = cytotoxicity” value was 3.08% [at 35.3 µM]. For the molecule `CCOC(=O)/C=C(C)/C=C/C=C(C)/C=C/c1c(C)cc(OC)c(C)c1C`, the “activity change, negative = cytotoxicity” value is -2.96% [at 35.3 µM]. As to `CCc1cc(Cc2cc(CC)cc(C(C)(C)C)c2O)c(O)c(C(C)(C)C)c1`, the Potency is 49 µM (active). As to `CCCCCCCCS(=O)C(C)Cc1ccc2c(c1)OCO2` (stereo not given), the “activity change, negative = cytotoxicity” value was 1.46%. Take `C/C(=C(/OCCOc1ccc(Cl)cc1)c1ccc(Cl)cc1Cl)n1ccnc1`: the “activity change, negative = cytotoxicity” value was -9.85% [at 35.3 µM]. The same measure, in the same setting: as for `Oc1ccc2c(c1)-c1ccccc1C2`, the figure is -24.1%; as for `C/C=C(\C)C(=O)OCc1ccccc1`, -3.05%; as for `COc1cccc(N)c1`, 1.97%. As for `CCCCCOC(=O)CCCC`, the “activity change, negative = cytotoxicity” value was 2.67%. `O=c1cc(-c2ccc(O)cc2)oc2cc(O)cc(O)c12`: the “activity change, negative = cytotoxicity” value was -20.5%.

(Values after PubChem BioAssay (Tox21).)
